Source: PubChem
Sampled rows, rich in hits. Any-hit rate of the full collection: about 2.4%.
AmpC det inh: AmpC beta-lactamase inhibition, detergent assay; P00811; purified AmpC, nitrocefin hydrolysis with detergent; Potency, µM (highest dose often 28.7 µM), for inactives: top-dose activity change, negative = inhibition; 71,000 compounds, 0.09% hits; AID 584; active means well fitted curve in the direction sought with a large enough effect; inconclusive means small, poorly fitted or top-dose-only effect; further: on the % scale 0 is the no-effect control and ±100 the full control effect
Target sequence (P00811 whole entry, looked up): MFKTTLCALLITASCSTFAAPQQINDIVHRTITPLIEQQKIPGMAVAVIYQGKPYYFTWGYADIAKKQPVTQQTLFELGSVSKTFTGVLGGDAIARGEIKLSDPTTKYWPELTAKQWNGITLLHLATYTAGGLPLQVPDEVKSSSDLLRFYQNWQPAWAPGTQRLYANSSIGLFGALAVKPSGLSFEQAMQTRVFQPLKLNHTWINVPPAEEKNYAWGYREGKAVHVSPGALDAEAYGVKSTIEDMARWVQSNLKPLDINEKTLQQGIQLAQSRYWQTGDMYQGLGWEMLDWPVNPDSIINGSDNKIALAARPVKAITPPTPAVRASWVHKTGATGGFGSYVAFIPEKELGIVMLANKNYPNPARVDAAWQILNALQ
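E. coli AmpC (5.3 nM) in 20 mM phosphate pH 7.0 with 0.01% Triton X-100, preincubated 15 min RT with compound; nitrocefin (2 uL of 800 uM stock) hydrolysis followed by 480 nm absorbance every 20 s over 4 min.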
LT uptake inh: anthrax lethal toxin internalization inhibition | Cells, anthrax lethal toxin internalization, FRET ratio (460/530) | Potency, µM (top dose mostly 40 µM), for the others: at the top dose activity change, negative = inhibition, hits mostly inhibitors | 70,000 compounds, 0.67% hits | AID 912; further: on the % scale 0 is the no-effect control and ±100 the full control effect; nearly all actives have a fitted effect of over 50% in size
SmPrx2 inh: blocks S. mansoni peroxiredoxin 2 enzymatic activity | S. mansoni Prx2 activity coupled to TGR/GSH (TGR is thioredoxin glutathione reductase), NADPH fluorescence loss, qHTS | Potency, µM | 65,000 compounds, 0.07% hits | AID 448
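qHTS, coupled TGR/Prx2 format; 15 min compound preincubation at RT; reaction started with H2O2 (2.5 mM aliquot); kinetic NADPH fluorescence decrease, ex 365/em 450 nm.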
AmpC nodet inh: blocks E. coli AmpC beta-lactamase in absence of detergent; Potency, µM (highest dose often 28.7 µM), without a hit: top-dose activity change, negative = inhibition; AmpC nitrocefin hydrolysis, absorbance 480 nm, no detergent; 71,000 compounds, 1.8% hits; P00811; AID 585; further: % of control where 0% means no effect
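Enzyme, pH 7.0 phosphate. Compound titrations were pre-incubated with AmpC for 15 min at room temperature before nitrocefin (stock 800 uM) addition; product formation was recorded at 480 nm every 20 s for 4 min.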
Starred values were filed as active, the others as inactive; ? = inconclusive; . = no result shown; + = active, no number; ! = repeats disagree; [ ] = remark or other dose. Unless noted, the call rests on the fitted dose curve. Potency means the concentration at half of the fitted maximal effect.

SMILES	AmpC det inh	LT uptake inh	SmPrx2 inh	AmpC nodet inh
Oc1ccc(Cc2nccc3cc(O)c(O)cc23)cc1O	-2%[5.75 µM]	-17%[8 µM]	>57	-10%[5.75 µM]
Cn1nnnc1SCC1=C(C(=O)O)N2C(=O)[C@@H](NC(=O)[C@@H](O)c3ccccc3)[C@@H]2SC1	-3%[12.8 µM]	0%[3.58 µM]	>57	-18%[12.8 µM]
COc1cccc(C(=O)Nc2cccc(-c3nnc(-c4ccccc4)o3)c2)c1	7%	2µM*	.	1%
OCCN1CCN(c2ncnc3ccc(Br)cc23)CC1	13%	-4%	>57	4µM*[single pt active]
O=C(CC1Oc2ccccc2NC1=O)NCCCN1CCCC1=O (stereo not drawn)	16%	2%	>57	4µM*[single pt active]
COc1ccc(-c2coc3cc(O[C@@H]4O[C@@H](CO)[C@@H](O)[C@@H](O)[C@H]4O)cc(O)c3c2=O)cc1	-1%	?	>57	25%
CCOC(=O)N1CCC(NC(=O)c2ccc(CS(=O)(=O)c3ccc(OC)cc3)o2)CC1	13%	7%	>57	4µM*[single pt active]
CC(C)OCCCNC(=O)c1cc2c(=O)n(C)c3ccccc3c2n1C	14%	5%	>57	29%
CCc1ccccc1N1CC23C=CC(O2)C(C(=O)OCC(C)C)C3C1=O (stereo not drawn)	8%	9%	>57	41%
O=C(CSc1nnc(-c2ccc(Cl)cc2)n1Cc1ccco1)Nc1ccc2c(c1)OCCO2	-6%	?	>57	+[single pt active]
COc1ccc(CC(=O)Nc2cccc(-c3nnc(-c4cccc(C)c4)o3)c2)cc1OC	-3%	?	>57	108%
O=S(=O)(c1ccc(F)cc1)N1CCC(N2CCCC2)CC1	9%	?	>57	4µM*[single pt active]
CCCCN(CC)CCCNC(=O)c1cc2c(=O)n(C)c3ccccc3c2n1C	14%	4µM*	>57	21%
N[C@@H](Cc1ccc(O)c(O)c1)C(=O)O	1%[12.8 µM]	-10%[3.58 µM]	>57	-11%[12.8 µM]
O=c1ccn([C@H]2O[C@H](CO)[C@@H](O)[C@@H]2O)c(=O)[nH]1	0%	?	>57	-1%
CC1(C)CCC[C@@]2(C)[C@@H]1CC[C@]1(C)OC(=O)C[C@@H]21	13%	?	>57	55%
O=C(Nc1cc[c]([Sb](=[O])([OH])[OH])cc1)c1ccccc1	-3%[5.75 µM]	-3%[8 µM]	>57	3.2µM*[single pt active]
Cn1c(C(=O)NCCN2CCCCCC2)cc2c(=O)n(C)c3ccccc3c21	10%	1.6µM*	>57	128%
CCOC(=O)CC(SP(=O)(OC)OC)C(=O)OCC (stereo not drawn)	22%	26%	.	0%
CCC1(CCSC(=N)N)C(=O)NC(=O)NC1=O	-3%[5.75 µM]	0%[8 µM]	>57	0%[5.75 µM]
Cc1cccc(CNc2ccnc(-c3cccc(C#N)c3)n2)c1	-3%	5µM*	>57	29%
Nc1nc(SCc2ccc([N+](=O)[O-])cc2)c2ncn([C@@H]3O[C@@H](CO)[C@@H](O)[C@H]3O)c2n1	-2%	?	>57	-8%
C[C@H](NCCN(C)C)[C@@H]1CCC2C3CCc4cc(O)ccc4[C@H]3CCC21C (stereo partly drawn)	-2%[5.75 µM]	?	>57	4%[5.75 µM]
CCc1ccc(-n2c(O)cnc2Nc2nc(C)cc(C)n2)cc1	10%	-27%	>57	4µM*[single pt active]
CO[C@@H]1CC=C2CCN3CCC4=C(CC(=O)OC4)[C@]23C1	-1%	3%	>57	-8%
SMILES	AmpC det inh	LT uptake inh	SmPrx2 inh	AmpC nodet inh
Cc1cc(N2CCN(S(=O)(=O)c3ccc(Cl)cc3)CC2)c2ccccc2n1	-4%	10µM*	.	123%
COCCCNC(=O)CCCn1c(=O)[nH]c2ccccc2c1=O	-4%	-10%	>57	-9%
CC#N	12%	-4%	.	-3%
Cn1c(C(=O)N2CCN(C3CCCCC3)CC2)cc2c(=O)n(C)c3ccccc3c21	13%	-6%	>57	4µM*[single pt active]
CO[C@@H]([CH2][Hg])CN1C(=O)c2ccccc2S1(=O)=O.Cn1c(=O)c2nc[nH]c2n(C)c1=O	-3%[5.75 µM]	?	1.3*	-15%[5.75 µM]
Nc1c(S(=O)(=O)O)cc(Nc2ccc(Nc3nc(Cl)nc(Nc4ccc(S(=O)(=O)O)cc4)n3)c(S(=O)(=O)O)c2)c2c1C(=O)c1ccccc1C2=O	13µM*	?	>57	-35%
CCCCOC(=O)C1C2C=CC3(CN(CCc4ccccc4)C(=O)C13)O2 (stereo not drawn)	12%	15%	>57	4µM*[single pt active]
NC(=O)c1cc(Cl)cn(-c2ccccc2)c1=O	13%	-3%	>57	3.2µM*[single pt active]
COc1ccc(CC(=O)Nc2cccc(-c3nnc(-c4ccc(C)cc4)o3)c2)cc1OC	-4%	3.2µM*	>57	76%
C[C@@H]1C[C@@]2(C)Oc3ccccc3[C@H]3OC[C@]1(COC(=O)Nc1ccccc1)[C@@H](C)[C@@H]32	2%	-11%	>57	-5%
CCc1ccc(N2CC34C=CC(O3)C(C(=O)OC(C)C)C4C2=O)cc1 (stereo not drawn)	6%	17%	>57	3.2µM*[single pt active]
O=S(=O)(c1ccc(S(=O)(=O)N2CCN3CCCC3C2)cc1)N1CCCC1 (stereo not drawn)	3%	5%	>57	16%
O=C(c1[nH]o[n+](=O)c1C(=O)c1csc2ccccc12)c1csc2ccccc12	-6%[5.75 µM]	?	.	-11%[5.75 µM]
COc1ccc(-c2csc3c2[N+]2=CCC=C2C3=O)cc1	-3%[5.75 µM]	?	>57	-4%[5.75 µM]
Cc1cc2ccccc2n1CCNC(=O)C(C)C	10%	-6%	>57	22%
COc1ccc(OC)c([C@H]2Nc3ccccc3NC3=C2C(=O)CC(C)(C)C3)c1Br	-3%	11%	>11	74%
Cc1nn(-c2ccccn2)c(C)c1Oc1ccccc1O	-1%	3%	>57	1%
C[C@@H]1C(=O)O[C@H]2[C@@H](O)[C@@]34[C@H]5C[C@H](C(C)(C)C)[C@@]36[C@H](OC(=O)[C@@H]6O)O[C@@]4(C(=O)O5)[C@@]12O	15%	-5%	>57	-14%
COc1ccc(NC(=O)c2nnn(Cc3cccc(F)c3)c2N)c(OC)c1	11%	-4%	>57	2.5µM*[single pt active]
COc1cccc(C2CC(c3cccc(OC)c3)n3nc(N)nc3N2)c1 (stereo not drawn)	12%	3%	>57	4µM*[single pt active]
N[C@@H](Cc1cc(-c2ccc(Cl)cc2Cl)cc(CP(=O)(O)O)c1O)C(=O)O	16µM*	?	>57	?
Cc1ccccc1OCC1CO1 (stereo not drawn)	10%	?	.	-8%
Cc1cccc(-c2nc(CS(=O)CC(=O)N3CCN(C)CC3)c(C)o2)c1 (stereo not drawn)	10%	4%	>57	4µM*[single pt active]
CCCCOC(=O)C1[C@H]2C(=O)N(CCc3ccccc3)C[C@]23C=C[C@H]1O3 (stereo partly drawn)	-1%	12%	>57	17%
c1ccc(N2CCN(c3ncnc4c3oc3ccccc34)CC2)cc1	0%	16µM*	>57	12%
SMILES	AmpC det inh	LT uptake inh	SmPrx2 inh	AmpC nodet inh
CO/N=C(\C)CCN1CCCc2nc(C)c(C)cc21	.	7%[1.6 µM]	.	.
COc1ccc(CNC(=O)Nc2cccs2)cc1OC	-4%	-21%	>57	-7%
CN(CC(=O)N1CCc2ccccc2C1)S(=O)(=O)c1ccc2c(c1)c(=O)n(C)c(=O)n2C	13%	1%	>57	4µM*[single pt active]
Nc1ncnc2c1ncn2[C@@H]1O[C@@H](COP(=O)(O)OP(=O)(O)OP(=O)(O)OP(=O)(O)OC[C@@H]2O[C@@H](n3cnc4c(N)ncnc43)[C@@H](O)[C@H]2O)[C@H](O)[C@@H]1O	-5%	?	>57	4%
[C-]#[N+]/C(C#N)=C\c1cc(C(C)(C)C)c(O)c(C(C)(C)C)c1	.	0.1µM*	.	.
CCOc1ccc(-n2c(Cc3cc(=O)[nH]c(=O)[nH]3)nnc2SCC)cc1	15%	-9%	>57	3%
